Test results published in PubChem BioAssay AID504569 (NMMLSC, 2011).
Measured potencies and affinities stand elsewhere. Activity calls are given as the source filed them.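 The calls were made as follows: active = activity score above a set limit, rewarding a half-maximal dose under 10 µM and fitted response height over 20%; inactive = the rest.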

Target: ATP-dependent translocase ABCB1 (Homo sapiens) (UniProt P08183)
Assay: ABCB1 efflux inhibitor potency, dose response, Jurkat-DNR cells, JC-1, flow cytometry, set 2 (AID 504569)

Chain of ATP-dependent translocase ABCB1 (Homo sapiens) (P08183 whole entry, looked up): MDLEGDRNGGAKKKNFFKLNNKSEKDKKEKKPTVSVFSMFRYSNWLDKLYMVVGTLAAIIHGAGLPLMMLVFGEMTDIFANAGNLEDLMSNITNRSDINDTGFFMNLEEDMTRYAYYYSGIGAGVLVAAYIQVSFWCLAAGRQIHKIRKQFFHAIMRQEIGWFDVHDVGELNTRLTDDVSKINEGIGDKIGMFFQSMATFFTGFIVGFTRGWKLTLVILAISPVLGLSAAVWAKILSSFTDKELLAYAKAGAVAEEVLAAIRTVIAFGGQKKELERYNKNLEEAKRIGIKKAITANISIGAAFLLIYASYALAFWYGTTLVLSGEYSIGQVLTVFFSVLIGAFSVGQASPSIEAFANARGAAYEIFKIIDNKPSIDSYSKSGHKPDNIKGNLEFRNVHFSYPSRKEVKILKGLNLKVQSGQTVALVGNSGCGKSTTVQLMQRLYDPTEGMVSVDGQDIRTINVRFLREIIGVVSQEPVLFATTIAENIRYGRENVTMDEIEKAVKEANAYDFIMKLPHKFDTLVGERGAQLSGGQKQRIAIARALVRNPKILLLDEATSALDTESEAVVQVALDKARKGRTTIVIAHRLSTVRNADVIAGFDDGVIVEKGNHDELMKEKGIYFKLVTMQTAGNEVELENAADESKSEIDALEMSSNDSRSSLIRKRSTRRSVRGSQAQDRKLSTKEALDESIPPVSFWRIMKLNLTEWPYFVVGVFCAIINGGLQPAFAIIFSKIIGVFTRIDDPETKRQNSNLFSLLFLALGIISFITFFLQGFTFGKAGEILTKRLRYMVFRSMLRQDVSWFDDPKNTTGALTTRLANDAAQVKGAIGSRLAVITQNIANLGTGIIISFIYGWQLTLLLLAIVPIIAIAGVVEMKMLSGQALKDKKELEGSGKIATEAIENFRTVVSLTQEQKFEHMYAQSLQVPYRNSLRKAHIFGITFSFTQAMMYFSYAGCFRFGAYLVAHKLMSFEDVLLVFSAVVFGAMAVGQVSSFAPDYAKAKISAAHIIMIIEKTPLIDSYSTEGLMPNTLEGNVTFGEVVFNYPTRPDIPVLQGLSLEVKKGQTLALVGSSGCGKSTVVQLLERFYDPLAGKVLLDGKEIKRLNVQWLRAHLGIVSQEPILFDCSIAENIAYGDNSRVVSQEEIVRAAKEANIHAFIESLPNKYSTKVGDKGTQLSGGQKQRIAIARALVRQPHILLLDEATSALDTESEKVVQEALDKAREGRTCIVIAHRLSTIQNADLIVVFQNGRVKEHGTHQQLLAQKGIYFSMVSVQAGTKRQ

SMILES | outcome
O=S(=O)(c1ccccc1)N1CCN(c2cc(-c3ccccc3)nc3cc(-c4cccc(Cl)c4)nn23)CC1 | inactive
Cc1nc2cc(-c3cccs3)nn2c(N2CCN(C(=O)c3ccco3)CC2)c1C | inactive
CC(=O)N1CCN(c2c(C)c(C)nc3cc(-c4ccc(Cl)cc4)nn23)CC1 | inactive
